According to PubChem BioAssay (NCATS):
Inconclusive results are not listed. Activity calls are given as the source filed them. The call rests on the fitted dose curve; in most records, active means well fitted inhibition curve with a large enough effect; inconclusive means small, poorly fitted or top-dose-only effect; inactive means flat fitted curve, though single readings scatter.

Legend:
CRL-7250 = normal cell line; assay: Cytotoxic Profiling of Annotated Libraries Using Quantitative High-Throughput Screening (AID 1296008); conditions: Five cell lines viability, CellTiter-Glo ATP luminescence, 48-72 h; max response: hits give low values; on max response: on the % scale 0 is the no-effect control and ±100 the full control effect
Method in brief: (§1)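 Cytotoxicity was measured as CellTiter-Glo ATP luminescence, read after 10 min at room temperature. Compound treatment of the cells lasted 48 or 72 hr at 37 degrees Celsius in a qHTS format.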

HaCat [1] = assay: as above; conditions: Five cell lines viability, CellTiter-Glo ATP luminescence, 48-72 h; max response: hits give low values
Method in brief: as §1

KB-3-1 = assay: as above; conditions: Five cell lines viability, CellTiter-Glo ATP luminescence, 48-72 h; max response: hits give low values
Method in brief: as §1

NIH3T3 = assay: as above; conditions: Five cell lines viability, CellTiter-Glo ATP luminescence, 48-72 h; max response: hits give low values
Method in brief: as §1

HACAT [2] = assay: qHTS assay to identify novel small-molecules to repurpose for Merkel cell carcinoma treatment (AID 1296009); conditions: MCC and control cell lines, CellTiter-Glo viability, 72 h; at 44.8 µM (top of the series) unless noted
Method in brief: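 Cell viability measured by CellTiter-Glo following 72 hr compound treatment at 37 degree celsius, with NPC and MIPE libraries tested in 8- and 11-point concentration series.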

Measured: max response
Further: nearly all actives have a fitted effect of over 60% in size.

CCOC(=O)CCNc1cc(N2CCc3ccccc3CC2)nc(-c2cccnc2)n1
inactive: all assays above

CC(=O)NC[C@H]1CN(c2ccc(N3CCSCC3)c(F)c2)C(=O)O1
inactive: CRL-7250 3.86% | HaCat [1] | KB-3-1 -11.9% | NIH3T3 | HACAT [2]

C/C=C/C1=CC2=C(CO1)C(=O)C(C)(OC(=O)c1c(C)cc(O)cc1OC)C(O)C2 (stereo not given)
inactive: CRL-7250 3.73% | HaCat [1] | KB-3-1 2.17% | NIH3T3 1.21% | HACAT [2]

CC(C)(C)c1ccc(C(=O)Nc2cn3cc(-n4ccnc4)ccc3n2)cc1
inactive: CRL-7250 | HaCat [1] | KB-3-1 7.42% | NIH3T3 -1.43% | HACAT [2]

CC#CCn1c(N2CCCC(N)C2)nc2c1c(=O)n(Cc1nc(C)c3ccccc3n1)c(=O)n2C (stereo not given)
inactive: CRL-7250 0.556% | HaCat [1] | KB-3-1 | NIH3T3 | HACAT [2]

CCn1c(=O)n([C@H]2CCCN(c3nccc(-c4cc5ccccc5o4)n3)C2)c2ccccc21
inactive: CRL-7250 | HaCat [1] | KB-3-1 -9.5% | NIH3T3 | HACAT [2]

CN(C)N(C)C(=O)[C@@]1(Cc2ccccc2)CCCN(C(=O)[C@@H](Cc2c[nH]c3ccccc23)NC(=O)C(C)(C)N)C1
inactive: CRL-7250 -26.9% | HaCat [1] | KB-3-1 4.19% | NIH3T3 -7.17% | HACAT [2]

CC(C)c1c(O)ccc2c1CC[C@H]1C(C)(C)CCC[C@]21C
inactive: CRL-7250 | HaCat [1] | KB-3-1 7.3% | NIH3T3 | HACAT [2]

COc1ccc2c(NC(=O)Nc3cccc(C(F)(F)F)n3)ccnc2c1
inactive: CRL-7250 -17.8% | HaCat [1] | KB-3-1 | NIH3T3 -6.75% | HACAT [2]

CCC/C=C/C(=O)O[C@H]1CC(C)(C)CC2[C@@]13[C@H](O)C[C@]1(C)[C@@]2(CCC2[C@@]4(C)CC[C@H](O[C@@H]5O[C@H](C(=O)O)[C@@H](O)[C@H](O[C@@H]6O[C@H](CO)[C@H](O)[C@H](O)[C@H]6O[C@@H]6O[C@@H](C)[C@H](O)[C@@H](O)[C@H]6O[C@@H]6OC[C@](O)(CO)[C@H]6O)[C@H]5O[C@@H]5O[C@H](CO)[C@H](O)[C@H](O)[C@H]5O)C(C)(C)C4CC[C@]21C)O[C@H]3O (stereo not given in full)
inactive: CRL-7250 | HaCat [1] | KB-3-1 | NIH3T3 3.59% | HACAT [2] inactive [at 9.27 µM]

CN(C)c1ccc(NC(=O)NS(=O)(=O)c2ccc(Cl)cc2)cc1
inactive: CRL-7250 -11.7% | HaCat [1] | KB-3-1 | NIH3T3 -5.53% | HACAT [2]

CC(C)(C)c1ccc2c(c1)CC[C@H]2NC(=O)Nc1cccc2[nH]ncc12
inactive: CRL-7250 -3.64% | HaCat [1] | KB-3-1 -1.56% | NIH3T3 | HACAT [2]

C=C1CCC2C(C)(C(=O)O)CCCC2(C)C1CCC1=CCOC1=O (stereo not given)
inactive: CRL-7250 | HaCat [1] | KB-3-1 -6.84% | NIH3T3 | HACAT [2]

CN1CC[C@@H](c2c(O)cc(O)c3c(=O)cc(-c4ccc(C(F)(F)F)cc4Cl)oc23)[C@@H]1CO
inactive: CRL-7250 | HaCat [1] | KB-3-1 5.55% | NIH3T3 -4.65% | HACAT [2]

C/C=C(/C=C(C)/C=C/C=C/C=C(\C)C(=O)C12OC1C(O)(CCO)NC2=O)C(=O)OC (stereo not given)
inactive: CRL-7250 -6.59% | HaCat [1] | KB-3-1 | NIH3T3 -1.05% | HACAT [2] inactive [at 17.4 µM]

O=c1cc(OCc2ccc(F)cc2)ccn1-c1ccc(OCCN2CCCC2)cc1
inactive: CRL-7250 -11.7% | HaCat [1] | KB-3-1 -29.6% | NIH3T3 -16.9% | HACAT [2]

CC(=O)O[C@@H]1CC2C(C)(C)C(=O)C=C[C@]2(C)C2CC[C@@]3(C)[C@H](c4ccoc4)OC(=O)[C@H]4O[C@]43[C@@]21C (stereo not given in full)
inactive: CRL-7250 | HaCat [1] | KB-3-1 | NIH3T3 -4.81% | HACAT [2] inactive [at 17.4 µM]

O=[N+]([O-])c1ccc(Oc2ccc3c(c2)CCC(c2ccccc2)O3)nc1 (stereo not given)
inactive: CRL-7250 | HaCat [1] | KB-3-1 -24.2% | NIH3T3 -17% | HACAT [2]

CC[C@H](C)/C=C(C)/C=C/C1=CC2=CC(=O)[C@]3(C)OC(=O)[C@@H](C(C)=O)[C@@H]3C2=CO1
inactive: CRL-7250 -1.79% | HaCat [1] | KB-3-1 4.01% | NIH3T3 -1.49% | HACAT [2]

Cc1cc(NC(=O)NCCN2CCC(O)(Cc3ccccc3)CC2)c2ccccc2n1
inactive: CRL-7250 2.34% | HaCat [1] | KB-3-1 -1.93% | NIH3T3 | HACAT [2]

CCCCC1CCC(c2nc(-c3ccncc3)no2)CC1 (stereo not given)
inactive: CRL-7250 -23.2% | HaCat [1] | KB-3-1 -26.8% | NIH3T3 -3.82% | HACAT [2]

C=C1C(=O)OC2CC(C)C(CCC(C)O)=CCC12 (stereo not given)
inactive: CRL-7250 -9.97% | HaCat [1] | KB-3-1 | NIH3T3 -1.15% | HACAT [2]

CCc1ccc(-c2nc(CSCC(=O)NCCc3ccccc3)c(C)o2)cc1
inactive: CRL-7250 2.64% | HaCat [1] | KB-3-1 -10.3% | NIH3T3 -12.1% | HACAT [2]

C=C(CCC1C(C)(O)CCC2C(C)(C)C(O)CCC12C)C(O)CO (stereo not given)
inactive: CRL-7250 -26.3% | HaCat [1] | KB-3-1 -9.88% | NIH3T3 -4.7% | HACAT [2]

CC1(C)Oc2ncnc(N)c2N=C1c1ccc(C23CCC(CC(=O)O)(CC2)CC3)cc1
inactive: CRL-7250 1.74% | HaCat [1] | KB-3-1 -2.56% | NIH3T3 -15.7% | HACAT [2]

COC(=O)/C=C/C=C/C(=O)OC1C=C2COC(=O)C2(O)C2(C)CCCC(C)(C)C12 (stereo not given)
inactive: CRL-7250 | HaCat [1] | KB-3-1 4.64% | NIH3T3 -4.83% | HACAT [2] inactive [at 17.4 µM]

O=S(=O)(N[C@H]1CCCC[C@@H]1N1CCOCC1)c1ccc(Cl)cc1
inactive: CRL-7250 -16% | HaCat [1] | KB-3-1 1.51% | NIH3T3 | HACAT [2]

CC1OC(=O)C[C@@H]2C(C(=O)O)=CO[C@@H](O[C@H]3O[C@H](CO)[C@@H](O)[C@H](O)[C@H]3O)[C@H]12 (stereo not given in full)
inactive: CRL-7250 -4.73% | HaCat [1] | KB-3-1 | NIH3T3 | HACAT [2]

Fc1ccc(CN2CCC(Nc3ccc(C(F)(F)F)nn3)CC2)cc1F
inactive: CRL-7250 -3.28% | HaCat [1] | KB-3-1 -12.1% | NIH3T3 -5.8% | HACAT [2]

CC(NCCCc1cccc(C(F)(F)F)c1)c1cccc2ccccc12 (stereo not given)
inactive: CRL-7250 1.05% | HaCat [1] | KB-3-1 -6.75% | NIH3T3 3.68% | HACAT [2] inactive [at 17.4 µM]

CCC(C)C1NC(=O)C(Cc2ccccc2)NC(=O)C(CCCCCC(=O)C(O)CO)NC(=O)C2CCCCN2C1=O (stereo not given)
inactive: CRL-7250 -4.29% | HaCat [1] | KB-3-1 | NIH3T3 | HACAT [2] inactive [at 17.4 µM]

CC1=CC2/C=C(\C)CCC(O)C/C=C/C(=O)OC23C(=O)NC(CC(C)C)C3C1C (stereo not given)
inactive: CRL-7250 -1.17% | HaCat [1] | KB-3-1 | NIH3T3 | HACAT [2] inactive [at 17.4 µM]

COC1C=C(C)C(O)(CO)C2(C)CCCC(C)(C)C12 (stereo not given)
inactive: CRL-7250 | HaCat [1] | KB-3-1 2.43% | NIH3T3 -0.263% | HACAT [2]

CC1=C(C(=O)Nc2cc(Cl)ccc2Cl)C(c2ccco2)C2=C(CCCC2=O)N1 (stereo not given)
inactive: CRL-7250 -1.05% | HaCat [1] | KB-3-1 7.23% | NIH3T3 -25.9% | HACAT [2]

COC1=CC(=O)O/C1=C(/OC)[C@@H]1O[C@H]1c1ccccc1
inactive: CRL-7250 -14.3% | HaCat [1] | KB-3-1 -13.4% | NIH3T3 -27.3% | HACAT [2]

O=C(c1cc(Cc2n[nH]c(=O)c3ccccc23)ccc1F)N1CCCNCC1
inactive: CRL-7250 0.306% | HaCat [1] | KB-3-1 | NIH3T3 0.0332% | HACAT [2]

CC/C=C\CC1C(=O)C=CC1(CCCCC1CCC(=O)O1)OC(C)=O (stereo not given)
inactive: CRL-7250 | HaCat [1] | KB-3-1 4.62% | NIH3T3 4.76% | HACAT [2]

O=C(Nc1cc(C(F)(F)F)ccc1N1CCCCC1)c1ccncc1
inactive: CRL-7250 -7.1% | HaCat [1] | KB-3-1 -6.53% | NIH3T3 1.75% | HACAT [2]

C/C=C/C=C/C(=O)O[C@@H]1C=C2COC(=O)[C@]2(O)[C@@]2(C)CCCC(C)(C)[C@H]12
inactive: CRL-7250 -1.83% | HaCat [1] | KB-3-1 0.722% | NIH3T3 | HACAT [2]

CCCn1cc2c(nc(NC(=O)Nc3ccc(OC)cc3)n3nc(-c4ccco4)nc23)n1
inactive: CRL-7250 4.71% | HaCat [1] | KB-3-1 9% | NIH3T3 | HACAT [2]

CCNC1(C(N)=O)CCN(c2ncnc3c2nc(-c2ccccc2Cl)n3-c2ccc(Cl)cc2)CC1
inactive: CRL-7250 | HaCat [1] | KB-3-1 6.15% | NIH3T3 -1.7% | HACAT [2]

COc1cc(C2OC(c3ccc(OC)c(OC)c3)C(C)C2C)ccc1O (stereo not given)
inactive: CRL-7250 -1.49% | HaCat [1] | KB-3-1 -5.2% | NIH3T3 -6.22% | HACAT [2]

CCCOc1ccc(S(=O)(=O)N2CCN(CCO)CC2)cc1-c1nc2c(CCC)cn(CC)c2c(=O)[nH]1
inactive: CRL-7250 -15% | HaCat [1] | KB-3-1 7.41% | NIH3T3 4.33% | HACAT [2]

CNCCCC1(c2ccccc2)OC(C)(C)c2ccccc21 (stereo not given)
inactive: CRL-7250 3.46% | HaCat [1] | KB-3-1 -1.28% | NIH3T3 | HACAT [2]

COc1cc(C(=O)NC(=S)Nc2cccc(NC(=O)c3ccccc3)c2)cc(OC)c1OC
inactive: CRL-7250 -13% | HaCat [1] | KB-3-1 6.94% | NIH3T3 4.46% | HACAT [2]

CC(=O)O[C@@H]1CC[C@@]2(C)C(CC[C@]3(C)C2[C@H](O)C=C2[C@H]4[C@@H](C)[C@H](C)CC[C@]4(C)CC[C@]23C)[C@@]1(C)C(=O)O (stereo not given in full)
inactive: CRL-7250 -13.3% | HaCat [1] | KB-3-1 | NIH3T3 | HACAT [2] inactive [at 17.4 µM]

CC1(C)CCCC2(C)C1C(OC(=O)/C=C/C=C/C=O)C=C1COC(=O)C12O (stereo not given)
inactive: CRL-7250 -21.2% | HaCat [1] | KB-3-1 | NIH3T3 -7.98% | HACAT [2] inactive [at 17.4 µM]
